High-throughput results as filed in PubChem BioAssay.
Hits are enriched below; roughly 6.5% of the tested compounds scored in any of these assays.
PMK inhibit = S. pneumoniae PMK inhibitors, primary screen, biochemical, mevalonate pathway, pilot trial included; phosphomevalonate kinase (Streptococcus pneumoniae D39); actives 0.49% (n = 65,000); inhibition, % at 10 µM; purified PMK, PK/LDH-coupled NADH absorbance 340 nm;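 active = top-ranked compounds by inhibition in the single 10 µM screen, taking a fixed number of the strongest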
Fluor 339 460 = intrinsic fluorescence of library compounds, ex339/em460 – biochemical, MLSMR library, data from DPM-DC assay, artefact control, profiling panel | fluorescence fold increase at 10 µM | AID 709, 2007 | compound autofluorescence, ex339/em460 nm, NADH buffer; stronger effect = higher value; 1 = no-compound wells, NADH background | actives 5.5% (n = 65,000);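 active = at 10 µM, mean starting fluorescence two-fold or more over control wells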;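 also: signal is the first read of a kinetic run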
DPM-DC inhibit = S. pneumoniae DPM-DC inhibitors, primary screen, biochemical, PK/LDH-coupled NADH fluorescence; diphosphomevalonate decarboxylase (Streptococcus pneumoniae D39); purified DPM-DC; calls only at 10 µM; actives 0.49% (n = 65,000); AID 556, 2006;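 active = the 320 compounds with the highest percent inhibition in the single-dose primary screen, excluding strongly autofluorescent ones, cut at about 32% in these data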;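 also: kinetic rate of NADH fluorescence loss reporting ADP formed by the decarboxylase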
NADH coupling = inhibitors of PK/LDH coupling enzymes, profiling panel, artefact control, biochemical, MLSMR library; coupled PK/LDH NADH assays, four targets; IC50, µM (series often up to 10 µM); actives 0.02% (n = 65,000); AID 774, 2007;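 active = single-dose screening hits from any of four coupled enzyme assays that gave an IC50 when retested across doses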;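 also: the DPM-DC format reads NADH fluorescence rather than 340 nm absorbance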
A340 absorber = compound light absorbance at 340 nm, profiling panel, artefact control, biochemical, MLSMR library, data from PS, PMK, MK assays; 65,000 tested, under 10 active; compound absorbance at 340 nm, fold over control; fold change at 10 µM;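 active = at 10 µM dose, initial 340 nm absorbance at least 2 fold that of control wells; inactive = change under 2 fold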;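 also: initial absorbance extrapolated from kinetic A340 decline of NADH oxidation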
Spn MK inh = S. pneumoniae MK inhibitors, primary screen, biochemical, PK/LDH-coupled NADH absorbance; mevalonate kinase [Streptococcus pneumoniae D39]; purified MK, PK/LDH-coupled NADH absorbance 340 nm; inhibition, % at 10 µM; actives 0.48% (n = 65,000);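 active = ranked among the strongest by inhibition in the single 10 µM screen, a fixed top-ranked set picked for dose follow-up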
Large screens that a line does not name were inactive; [ ] = another dose, or the depositor's remark.

CC1(C)Cc2c(C#N)c(N3CCCC3)nc(-c3ccco3)c2CO1	Fluor 339 460 2.2 (not shown: DPM-DC inhibit)
Cc1cccn2c(=O)c(C=Nc3ccc(Cl)cc3)c(NCCO)nc12	Fluor 339 460 2.7
COc1ccc(CC(=O)Nc2c3c(nn2-c2cccc(C)c2C)CS(=O)C3)cc1OC (centres undefined)	none
N#Cc1nc(-c2ccco2)oc1N1CCCC1	Fluor 339 460 3.9 (not shown: DPM-DC inhibit)
O=C(Cn1c(-c2ccccc2)noc1=O)NCc1ccccc1	none
CCOc1ccc2[nH]c(=O)c(CN(CCc3ccccc3)C(=O)c3cnccn3)cc2c1	none
C#CC(CC)(CC)NC(=O)c1c(C)noc1C	none
CCCC(=O)Nc1ccc(-c2nc3cc(C)c(C)cc3o2)cc1	Fluor 339 460 3.8 (not shown: DPM-DC inhibit)
COc1cc(OC)c(C2CC(=O)N3CN(c4ccc(C)cc4)CSC3=C2C#N)cc1OC (centres undefined)	Spn MK inh 41
Cc1ccc(S(=O)(=O)N2CCOCC2)cc1C(=O)OCC(=O)N1CCc2ccccc2C1	none
CCCCCCc1cc2cc(C(=O)NC)c(=N)oc2cc1O	Fluor 339 460 2.3 (not shown: DPM-DC inhibit)
CC1=C(C(=O)OCC2CCCO2)C(c2ccccc2OC(C)C)C2=C(CC(c3ccco3)CC2=O)N1 (centres undefined)	Fluor 339 460 3.32 (not shown: DPM-DC inhibit)
Cc1sc2nc(C3CC3)nc(NCCNS(C)(=O)=O)c2c1C	none
CCNC(=O)Cc1ccc(NS(=O)(=O)c2ccc(F)cc2)cc1	none
CN(CCC(=O)Nc1ccc2c(c1)OCO2)Cc1ccccc1	Spn MK inh 45
Cc1noc(C)c1CSc1nc2ccccc2s1	DPM-DC inhibit active
CCc1cc2c(=O)c(-c3cnn(-c4ccccc4)c3)coc2c(CN2CCOCC2)c1O	Fluor 339 460 2.9
O=C(NCc1ccccc1)N(Cc1cc2cc3c(cc2[nH]c1=O)OCO3)CC1CCCO1 (centres undefined)	Fluor 339 460 3.66 (not shown: DPM-DC inhibit)
Cc1cc(OC(=O)CNC(=O)OC(C)(C)C)c2c(C)cc(=O)oc2c1	none
CCN(CC)S(=O)(=O)c1ccc2[nH]cc(C(=O)NCCN3CCCCCC3)c(=O)c2c1	Fluor 339 460 2.9
CCOC(=O)C1CCN(Cc2ccc(C(=O)OC)cc2)CC1	Spn MK inh 60
C=CCn1c(=NC(=O)C2CC2)sc2cc(NC(C)=O)ccc21	Fluor 339 460 2.1 (not shown: DPM-DC inhibit)
COc1ccc(OC)c(NC(=O)CNC(=O)Cn2ccc3ccccc3c2=O)c1	PMK inhibit 30
CCCCn1c(=O)[nH]c(=O)c2c1nc(-c1ccncc1)n2CCOC	none
Cc1csc2ncc(C(=O)Nc3ccccc3Cl)c(=O)n12	Fluor 339 460 2, DPM-DC inhibit active[fluoresces]
COc1ccc(-c2nc(C(N)=O)c3[nH]c(=O)n(-c4cccc(Cl)c4)c3n2)cc1OC	none
COc1ccc2[nH]c(=O)c3c(c2c1)OC(C)(C)C=C3	Fluor 339 460 2.46
CCOC(=O)CC1(CC(=O)OCC)NC(=O)c2c(C)sc(C(=O)OCC)c2N1	Fluor 339 460 2.96 (not shown: DPM-DC inhibit)
Cc1ccc2c(c1)nc(NCCO)n2C	Fluor 339 460 2.1
CCC1CCCCN1C(=O)CSc1nnc(-c2cccs2)o1 (centres undefined)	none
CN1c2ccccc2-c2nc3ccccc3n2C1c1ccncc1 (centres undefined)	none
Cc1cccc(NC(=O)C2CCN(c3nccc(C)n3)CC2)c1	none
CC1CCC(NC(=O)c2cc3c(s2)CS(=O)(=O)C3)CC1 (centres undefined)	none
N#Cc1nc(-c2cccs2)oc1NCc1ccc2c(c1)OCO2	Fluor 339 460 2.4 (not shown: DPM-DC inhibit)
Nc1nonc1-c1noc(CCCCCN2C(=O)c3ccccc3C2=O)n1	none
CC(C)OCCCNC(=O)c1c(N)n(/N=C/c2ccccn2)c2nc3ccccc3nc12	none
O=C(c1cc2ccccc2oc1=O)N(Cc1ccco1)CC1CCCO1 (centres undefined)	none
CCOc1cc(C#N)c(NC(=O)c2cccnc2)cc1OCC	PMK inhibit 25
CC(C)N1CC=C2C(C#N)=C(N)C(C#N)(C#N)C(c3ccccc3)C2C1 (centres undefined)	none
CN(C)CCNc1nc(-c2ccco2)c2c(c1C#N)CC(C)(C)OC2	Fluor 339 460 2.2 (not shown: DPM-DC inhibit)
COc1ccc2oc(=O)c(NC(=O)C3CCCCC3)cc2c1	Fluor 339 460 4.18 (not shown: DPM-DC inhibit)
CCN1CCc2c(C#N)c(N3CCCCC3)nc(N3CCOCC3)c2C1	Fluor 339 460 2.3 (not shown: DPM-DC inhibit)
CC1=NCCN1S(=O)(=O)c1cc(Cl)ccc1Cl	none
Cc1cc2n(n1)C(c1ccc(O)cc1)Nc1ccccc1-2 (centres undefined)	Fluor 339 460 2.9
CCOc1nc(-c2ccccc2)ccc1-c1noc(-c2ccco2)n1	Fluor 339 460 2.58
COc1ccc(CCn2c(-c3ccco3)nc3nc4ccccc4nc32)cc1	none
CNc1oc(-c2ccc(OCc3ccccc3)cc2)nc1C#N	none
Cc1cc(=O)oc(C)c1C(=O)n1nc(C)c2c1C[C@@H]1[C@H]2C1(C)C	none
COC(=O)c1cc(-c2c(C)oc3cc(O)ccc3c2=O)c(C)o1	Fluor 339 460 2.4 (not shown: DPM-DC inhibit)
COc1cccc2sc(=NC(=O)c3ccc(S(=O)(=O)N4CCOCC4)cc3)n(C)c12	Fluor 339 460 3.1
Cc1ccc(S(=O)(=O)C(C#N)c2nc3ccccc3nc2N2CCCC2)cc1 (centres undefined)	Fluor 339 460 3.8 (not shown: DPM-DC inhibit)
COc1cccc(NS(=O)(=O)c2ccc3[nH]cc(C(=O)NCCN4CCOCC4)c(=O)c3c2)c1	none
CC(=O)N(Cc1ccco1)C1(C(=O)NC2CCCCC2)CCCCC1	none
O=C(Nc1nc2n(n1)C(c1ccccc1)C=C(c1ccccc1)N2)c1ccco1 (centres undefined)	Fluor 339 460 2.6
Cc1[nH]c2ccccc2c1SCC(=O)N1CCOCC1	none
CC(C)OCCCn1c(=S)[nH]c2ccc(N3CCOCC3)cc2c1=O	Fluor 339 460 3.7
COc1cc(NC(=O)c2ccc3c(c2)OCO3)ccc1NC(=O)C(C)C	none
CC(C)OC(=O)CC1=NC(=O)CS1	none
Cc1ccc2oc(=O)c3cnn(CC(=O)NC4CCN(Cc5ccccc5)CC4)c3c2c1	DPM-DC inhibit active
O=C(c1ccco1)N1CCN(c2ncnc3c2[nH]c2ccc(Br)cc23)CC1	none
CCCCn1c2nc3ccccc3nc2c2c(=O)n(CC(C)C)cnc21	none (no result: DPM-DC inhibit)
CCOc1ccc(-c2nnc(-c3snc(-c4ccc(F)cc4)c3N=CN(C)C)o2)cc1	Fluor 339 460 3.77 (not shown: DPM-DC inhibit)
